# Data reported in PubChem BioAssay (NCATS).
# Records with an inconclusive call do not appear. Calls of active or inactive are those of the source. Calls follow the shape of the dose curve; as a rule, active = well fitted activation curve with a large enough effect; inconclusive = small, poorly fitted or top-dose-only effect; inactive = flat fitted curve, though single readings scatter.
# Assay: qHTS for Activators of Parkin Expression: LOPAC Validation Assay (NLuc Reporter) (AID 720572;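 also: 0% = DMSO and 100% = positive control compound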)
# Settings: Parkin promoter NanoLuc reporter cells, luminescence, percent of positive control, DMSO as zero; series mostly up to 46.1 µM; activation: at the top concentration
# Description: Parkin is an E3 ubiquitin ligase localized in the cytosol of cells expressed in many tissues, including brain, skeletal muscle, heart and liver tissues. One hour after stress induction by mitochondrial uncouplers (which mimic mitochondria damage by decreasing the mitochondrial inner membrane electrochemical gradient that is used to produce ATP), Parkin translocates from the cytosol to mitochondria in many cultured cell types, including neurons and HeLa cells. Administration of other mitochondrial poisons, such as Paraquat and azide in cells lacking mitochondrial DNA (mtDNA), induces Parkin translocation to mitochondria. […] It was proposed that Parkin (together with Pink1) mediates a mitochondrial quality control pathway to maintain organelle population fidelity by removing damaged mitochondria. Understanding the normal physiologic role of Parkin (and Pink1) may uncover novel treatment strategies for sporadic Parkinson's disease patients with mutation in these genes.
# A cell based qHTS in 1536 well format was developed assess modulation of Parkin expression using a neuronal cell line that stably expresses a stably expresses a luminescent coincidence reporter (FLuc and NLuc reporters) behind the Parkin promoter. The LOPAC library is used to validate the assay for quantitative high-throughput screening. The data herein reports the signal from the NLuc reporter. An increase in this signal = activation of Parkin expression. For this assay , a positive control normalized signal increase corresponding to a high quality qHTS curve class in both luminescent channels is the desired outcome for this assay.
# NIH Chemical Genomics Center [NCGC]
# NIH Molecular Libraries Probe Centers Network [MLPCN]
# Assay Submitter (PI): Richard Youle, National Institute of Neurological Disorders and Strokes (NINDS), NIH
# [1] Narendra, D., et al., Parkin is recruited selectively to impaired mitochondria and promotes their autophagy. J Cell Biol, 2008. 183(5): p.
# [2] Suen, D.F., et al., Parkin overexpression selects against a deleterious mtDNA mutation in heteroplasmic cybrid cells. Proc Natl Acad Sci U S A, 2010. […] 11835-40.
# [3] Cheng K, Inglese J. A coincedence reporter-gene system for high-throughput screening. Nat Methods. 2012: 9(10);937
# Five microliters (1,500 cells/well) of the Parkin coincidence reporter cells were seeded to 1536 well assay plates (Greiner Catalog # 789173-F) and incubated at 37 C, 5% CO2 for 24 hours. Compounds (23 nL) were pinned using the Kalypsys robotic system equipped with 1536 pin head adaptor in 7-point dose response. The assay plates were incubated for additional 24 hr at 37 C, 5% CO2 followed by a volume reduction in each well to 2 uL using an automated plate washer/aspirator. Following the volume reduction,2 uL of FLuc detection reagent and plates were incubated for 10 minutes at room temperature. The FLuc luminescence signal was obtained using the PerkinElmer ViewLux plate imager and then 2 uL of NanoLuc detection reagent was added to the plates. After another 10 minute incubation, NanoLuc signal was obtained using the PerkinElmer ViewLux plate imager as before. Data from each channel was normalized to DMSO (neutral control) and the positive control compounds (100%).
row,SMILES,activation
1,CC(C)NCC(O)c1ccc(NS(C)(=O)=O)cc1 (configuration not stated),-0.417% (inactive)
2,COc1cc2nc(N3CCCN(C)CC3)nc(NC3CCN(Cc4ccccc4)CC3)c2cc1OC,24.6% (inactive)
3,CCN1CCCC1CNC(=O)c1cc(S(N)(=O)=O)ccc1OC (configuration not stated),-0.547% (inactive)
4,NC(=O)c1ccc2[nH]ccc2c1,-0.0225% (inactive)
5,NC(=O)c1cccc(N)c1,-2.92% (inactive)
6,Cc1ccc(S(=O)(=O)N[C@@H](Cc2ccccc2)C(=O)CCl)cc1,-27.1% (inactive)
7,CCN(CC)CCn1c(=O)c(Cc2ccc(OC)cc2)nc2ccccc21,0.723% (inactive)
8,CC1CC2C3CCC4=CC(=O)C=C[C@]4(C)[C@@]3(F)[C@@H](O)C[C@]2(C)[C@@]1(O)C(=O)CO (some centres not stated),6.02% (inactive)
9,CC1=C(C(=O)O)N2C(=O)[C@@H](NC(=O)C(N)c3ccccc3)[C@H]2SC1 (some centres not stated),7.59% (inactive)
10,Nc1nc(N)c2nc(CNc3ccc(C(=O)NC(CCC(=O)O)C(=O)O)cc3)cnc2n1 (configuration not stated),-7.29% (inactive)
11,CCN(CC)CC#CCOC(=O)C(O)(c1ccccc1)C1CCCCC1 (configuration not stated),-13.6% (inactive)
12,N[C@@H](Cc1ccc(O)c(O)c1)C(=O)O,4.74% (inactive)
13,CCCCS(=N)(=O)CCC(N)C(=O)O (configuration not stated),-2.32% (inactive)
14,O=C(O)C1CCCN(CCC=C(c2ccccc2)c2ccccc2)C1 (configuration not stated),-3.25% (inactive)
15,COc1cc2ncnc(Nc3cccc(Cl)c3)c2cc1OC,24.1% (inactive)
16,CC(=O)[C@H]1CC[C@H]2[C@@H]3CCC4=CC(=O)CC[C@]4(C)[C@H]3CC[C@]12C,-3.9% (inactive)
17,OCc1ccc(-c2nn(Cc3ccccc3)c3ccccc23)o1,3.17% (inactive)
